Source: PubChem BioAssay (National Center for Advancing Translational Sciences (NCATS))
ATXN viability: Viability Counterscreen for Primary qHTS for Inhibitors of ATXN expression | S2 cells (HEK-293 line with an ATXN2-luciferase reporter) viability, CellTiter-Fluor protease fluorescence, 24 h | Potency, µM (highest dose often 56.7 µM), most hits filed as cytotoxic | 400,000 tested, 0.49% active | AID 651635, 2014; note: nearly all actives have a fitted effect of over 40% in size
PINK1 expr mod: A Quantitative High throughput Screen to Identify Chemical Modulators of PINK1 Expression; PINK1 immunofluorescence, high-content cytometry, 24 h; Potency, µM (series often up to 76.6 µM), most hits filed as activators; 410,000 tested, 0.2% active; AID 624263, 2012; active = well fitted activation curve with a large enough effect; inconclusive = small, poorly fitted or top-dose-only effect; cell line not stated here; note: nearly all actives have a fitted effect of over 65% in size
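Stable cell line, 250 cells/well, 12 h attachment; compounds pinned at 5 concentrations, 24 h; CCCP control. Fixed with nuclear dye, primary antibodies 12 h at 10 degrees C, secondary plus cell stain; laser-scanning cytometer read.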
ATXN2 expr inh: Primary qHTS for Inhibitors of ATXN expression; HEK-293 ATXN2-luciferase reporter, luminescence, 24 h; Potency, µM (titrated, usually from 57 µM), most hits filed as inhibitors; 360,000 tested, 0.72% active; AID 1745845, 2022; note: nearly all actives have a fitted effect of over 55% in size
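qHTS (up to 57 uM final) was run with 24 h compound exposure of reporter cells at 37 °C. Each well was multiplexed: SteadyGlo luminescence measured ATXN2-luciferase expression after a fluorogenic Gly-Phe-AFC viability readout (25 uM final).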
IL1B secr inh: qHTS for Inhibitors of Inflammasome Signaling: IL-1-beta AlphaLISA Primary Screen. THP-1 LPS/ATP IL-1B secretion, AlphaLISA, 16 h; stronger effect = lower value. activity change, % at 57.5 µM. 360,000 tested, 4.7% active. AID 743279, 2014; in the data active = activity change below about -50%; inconclusive = mostly about -30% to -49%
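THP-1 cells pretreated 1 hr with compounds (up to 57.5 uM final), then stimulated with LPS (250 ng/mL final) plus ATP (1.25 mM final); secreted IL-1B measured by AlphaLISA after 16 hr, decreased signal indicating inhibition.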
SW480 rerep: A quantitative high throughput screen for small molecules that induce DNA re-replication in SW480 colon adenocarcinoma cells; Potency, µM (series often up to 46.1 µM), actives largely listed as activators; 340,000 tested, 1.8% active; SW480 DNA re-replication, Hoechst DNA content imaging, 48 h; AID 624297, 2012; note: nearly all actives have a fitted effect of over 55% in size
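Per well, 250 cells were exposed to pinned compound for 48 hr. Nuclear DNA was visualised with Hoechst (40 min, 37 C) and total object intensity recorded by fluorescence scanning.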
MCF10A rereplic: A quantitative high throughput screen for small molecules that induce DNA re-replication in MCF 10a normal breast cells. 350,000 tested, 2.9% active. Potency, µM (highest dose often 46.1 µM), actives largely listed as activators. MCF 10A DNA re-replication, Hoechst nuclear intensity, 48 h; note: nearly all actives have a fitted effect of over 50% in size
Each line names hits and unclear results; the compound was inactive in the other large screens. Most compounds without a hit are left out; they make up all but 7.1% or so of the library. Unless noted, calls come from the whole dose curve; as a rule, active = well fitted curve in the direction sought with a large enough effect; inconclusive = small, poorly fitted or top-dose-only effect, or another doubt; inactive = no such curve, though single readings can be large; an effect the other way counts as inactive or inconclusive.

OC(CNC1CCCC1)COc1ccc(-c2ccccc2)cc1 (centres undefined)	IL1B secr inh -63, SW480 rerep inconclusive, MCF10A rereplic inconclusive (no result: ATXN viability)
CCOc1ccc(OCC)c(NC(=O)CCc2c(C)nc3c(c2C)c(=O)n(C)c(=O)n3C)c1	none (no result: IL1B secr inh, SW480 rerep, MCF10A rereplic)
O=C(/C=C/c1c[nH]c2ccccc12)c1cccc2ccccc12	IL1B secr inh -108, SW480 rerep 16µM, MCF10A rereplic 21µM
Oc1[nH]c2ccccc2c1C=Nc1ccc2c(c1)OCCO2	ATXN viability inconclusive, IL1B secr inh -90, MCF10A rereplic inconclusive
CC1=C(c2ccc(C(C)C)cc2)S(=O)(=O)N=C1N1CCC(C(=O)NCc2ccccc2)CC1	none (no result: IL1B secr inh, SW480 rerep, MCF10A rereplic)
Cc1cc(C)cc(Cn2cc(CN3CC(N(C)C)CS3(=O)=O)nn2)c1 (centres undefined)	none (no result: SW480 rerep, MCF10A rereplic)
COC(=O)c1ccc(-c2nc3cc(Cl)c(N)cc3s2)cc1	SW480 rerep inconclusive, MCF10A rereplic 0.65µM
Cc1ccc2c(c1)CCCN2C(=O)CCc1nc2ccccc2c(=O)[nH]1	SW480 rerep 8.91µM, MCF10A rereplic inconclusive
Cn1c(CCN2CCN(c3ccccn3)CC2)nc2cc(NS(=O)(=O)c3ccc(Cl)cc3)ccc21	IL1B secr inh -76, SW480 rerep inconclusive, MCF10A rereplic inconclusive
CCc1nc2ccc(C(=O)NCc3ccc4c(c3)OCO4)cn2c1N(CC)Cc1cccc(Br)c1	ATXN viability inconclusive, ATXN2 expr inh inconclusive, IL1B secr inh inconclusive (no result: SW480 rerep, MCF10A rereplic)
Cc1ccc(/C=N/NC(=O)C[n+]2ccccc2)s1	none
Nc1nc(N)nc(-c2cc(O)ccc2O)n1	IL1B secr inh inconclusive, SW480 rerep inconclusive, MCF10A rereplic inconclusive
S=C(NCc1ccco1)N1CCN(c2cccc(Cl)c2)CC1	none
Cc1ccccc1N=Cc1cccc(O)c1O	ATXN viability inconclusive, SW480 rerep 6.51µM, MCF10A rereplic inconclusive
COc1ccc(CCNC(=O)c2ccc(Cn3c(=O)c4ccccc4n(CC(=O)C(C)(C)C)c3=O)cc2)cc1OC	ATXN viability inconclusive (no result: IL1B secr inh, SW480 rerep, MCF10A rereplic)
CC(C)(C)c1ccc(-c2cc(C(=O)NNC(=O)Nc3ccccc3)c3ccccc3n2)cc1	IL1B secr inh -50.2, SW480 rerep inconclusive, MCF10A rereplic inconclusive
CCCCCCCCCCCCCCC(O)C[N+](C)(CCO)CCO (centres undefined)	ATXN viability inconclusive, IL1B secr inh -100, SW480 rerep inconclusive, MCF10A rereplic inconclusive
COc1ccc(-c2cc(C(F)(F)F)n3nc(C(=O)NCC45CC6CC(CC(C6)C4)C5)cc3n2)cc1	none (no result: IL1B secr inh, SW480 rerep, MCF10A rereplic)
CC(Oc1ccc(Cl)cc1Cl)C(=O)NCCC1=CCCCC1 (centres undefined)	IL1B secr inh -57
CN(CC(=O)Nc1ccc(Cl)cc1)C(=O)CCc1nc2sc3c(c2c(=O)[nH]1)CCCC3	ATXN viability inconclusive, ATXN2 expr inh inconclusive, SW480 rerep inconclusive, MCF10A rereplic 18µM
O=C(Nc1cccc(Cl)c1N1CCOCC1)c1ccc([N+](=O)[O-])o1	none
Cc1c(Cl)cccc1NC(=O)C(C)n1nc(C)c2c(C)n(-c3ccccc3)nc2c1=O (centres undefined)	none (no result: IL1B secr inh, SW480 rerep, MCF10A rereplic)
Cc1ccc(C)c(N(C)C(=O)C2CCN(S(=O)(=O)c3cccc4nsnc34)CC2)c1	ATXN viability inconclusive, ATXN2 expr inh inconclusive (no result: IL1B secr inh, SW480 rerep, MCF10A rereplic)
COc1ccc(S(=O)(=O)NCCc2csc3nc(-c4ccc(OC)c(OC)c4)nn23)cc1C	none (no result: ATXN viability, ATXN2 expr inh, IL1B secr inh, SW480 rerep, MCF10A rereplic)
Cc1cc2nc(C3CCCCC3)c(CC(C)(C)C)n2c(C)c1Br	PINK1 expr mod inconclusive (no result: SW480 rerep, MCF10A rereplic)
Cc1ccc(OCC(=O)N2N=C(c3ccc(Cl)cc3)CC2c2ccco2)c([N+](=O)[O-])n1 (centres undefined)	IL1B secr inh -53.6
CCOc1ccccc1NC(=O)CC(O)(C(F)(F)F)C(F)(F)F	none
CN1c2ccccc2Oc2nnc(N3CCN(Cc4ccccc4)CC3)cc21	IL1B secr inh -96, MCF10A rereplic inconclusive
CC(C)[C@H](NS(=O)(=O)c1ccccc1)C(=O)OCC(=O)N1N=C(c2ccc(Cl)cc2)CC1c1ccco1 (some centres undefined)	IL1B secr inh -71.7
COc1cc(OC)cc(-n2c(=O)c3ccccc3n(Cc3ccccc3C#N)c2=O)c1	ATXN viability inconclusive (no result: IL1B secr inh, SW480 rerep, MCF10A rereplic)
CC1(C)CC[C@]2(C(=O)O[C@@H]3O[C@H](CO)[C@@H](O)[C@H](O)[C@H]3O)CC[C@]3(C)C(=CCC4[C@@]5(C)CC[C@H](O[C@@H]6O[C@H](C(=O)O)[C@@H](O[C@H]7OC[C@@H](O)[C@@H](O)[C@@H]7O)[C@H](O)[C@H]6O)C(C)(C)C5CC[C@]43C)[C@@H]2C1 (some centres undefined)	none
Cc1cccn2c(=O)c3cc(C(=O)NCCCN4CCCC4=O)n(C)c3nc12	IL1B secr inh -76.9, SW480 rerep inconclusive (no result: ATXN viability)
CCN(CC(=O)Nc1c(F)cccc1F)C(=O)CCCN1C(=O)c2cccc3cccc(c23)C1=O	IL1B secr inh -50.9 (no result: ATXN2 expr inh, SW480 rerep, MCF10A rereplic)
O/N=C/c1ccc(OCc2ccccc2)c(Br)c1	IL1B secr inh inconclusive, SW480 rerep inconclusive, MCF10A rereplic 26µM
Cc1cccc(NC(=S)N/N=C/C(C)c2ccccc2)c1C (centres undefined)	IL1B secr inh -103
COc1ccc(COC(=O)Nc2cc3c(C(F)(F)F)nn(C)c3s2)cc1	none
COC(=O)CNC(c1ccccc1)c1cc(Br)ccc1NC(=O)OCc1ccccc1 (centres undefined)	none
CCOC(=O)c1ccc(NC(=O)CN2C(=O)CC(c3ccc(C)c(C)c3)=Nc3ccccc32)cc1	none (no result: IL1B secr inh, SW480 rerep, MCF10A rereplic)
CCOC1=C2[C@H](c3ccc(CC)cc3)N(S(=O)(=O)c3ccc(C)cc3)C[C@H]2C(C#N)(C#N)C(C#N)(C#N)C1	IL1B secr inh -76 (no result: SW480 rerep, MCF10A rereplic)
COc1cc(C(=O)OC(C)C(=O)Nc2ccc3c(c2)OCO3)ccc1OCc1c(C)noc1C (centres undefined)	none
O=C(Nc1cccc(N2CCC(NCc3cnn(-c4cccc(F)c4)c3)CC2)c1)c1ccncc1	ATXN viability inconclusive (no result: ATXN2 expr inh, IL1B secr inh, SW480 rerep, MCF10A rereplic)
CCCCCC(=O)Nc1ccc(-c2csc(N)n2)cc1	IL1B secr inh -76, MCF10A rereplic inconclusive
Cc1ccc(CN2CCN(/N=C/c3ccc(C)s3)CC2)c(C)c1	PINK1 expr mod inconclusive, SW480 rerep 16µM
O=C(Nc1ccc(N2CCCCC2)cc1)c1ccc([N+](=O)[O-])o1	ATXN viability inconclusive, IL1B secr inh -99, SW480 rerep inconclusive, MCF10A rereplic inconclusive
CC(C)c1ccc2[nH]c(O)c(N=NC(=O)c3cccc(S(=O)(=O)Nc4ccccc4Cl)c3)c2c1	MCF10A rereplic 15µM
Cc1ccccc1OCC(=O)Nc1ccc2nc(SCC(N)=O)sc2c1	ATXN viability inconclusive (no result: IL1B secr inh, SW480 rerep, MCF10A rereplic)
COc1ccc(OCC(=O)OC(C)CN2CCCCC2)cc1 (centres undefined)	none
Cc1cccc(NC(=O)/C(C#N)=C\c2cc(C)n(-c3ccc(C(=O)O)cc3)c2C)c1	IL1B secr inh -78 (no result: ATXN2 expr inh)
CS(=O)(=O)N(CC(=O)Nc1ccc2c(c1)OCCO2)c1ccc2c(c1)OCO2	none
COc1ccccc1NC(=O)c1ccccc1Oc1ccccc1	none
C/C(=N/NC(N)=S)c1cc2ccc(O)cc2oc1=O	ATXN viability inconclusive, SW480 rerep inconclusive, MCF10A rereplic 18µM
NC(=O)[C@@H]1CCCN1C(=O)CC1(c2cccc(F)c2)CC(=O)N(C2CCCC2)C1=O (some centres undefined)	none (no result: ATXN2 expr inh, IL1B secr inh, SW480 rerep, MCF10A rereplic)
